# Laboratory results from PMC11062922 (Nature Chemical Biology, 2023).
# Where two headings read alike, the source gives them in different places.
# How the values were obtained:
# Parameters in all cases: species or system human, MV4-11 + K-562 + COLO205 + SK-N-BE2 + OVCAR-8
# CDK16 = details: read-out: apparent Kd, n = 1
# CDK2 = details: read-out: apparent Kd; compound concentrations:100 nM and 1000 nM (sheet 'Samples'); n = 1
# CDK9 = details: read-out: apparent Kd, n = 1
# CLK1 = details: read-out: apparent Kd; compound concentrations:100 nM and 1000 nM (sheet 'Samples'); n = 1
# CLK2 = details: read-out: apparent Kd; compound concentrations:100 nM and 1000 nM (sheet 'Samples'); n = 1
# CLK4 = details: read-out: apparent Kd; compound concentrations:100 nM and 1000 nM (sheet 'Samples'); n = 1
# GSK3A = details: read-out: apparent Kd, n = 1
# GSK3B = details: read-out: apparent Kd, n = 1
# ICK = details: read-out: apparent Kd; compound concentrations:100 nM and 1000 nM (sheet 'Samples'); n = 1
# NUAK2 = details: read-out: apparent Kd; compound concentrations:100 nM and 1000 nM (sheet 'Samples'); n = 1
# PRKCA = details: read-out: apparent Kd; compound concentrations:100 nM and 1000 nM (sheet 'Samples'); n = 1
# PRKCB = details: read-out: apparent Kd; compound concentrations:100 nM and 1000 nM (sheet 'Samples'); n = 1
# PRKCD = details: read-out: apparent Kd; compound concentrations:100 nM and 1000 nM (sheet 'Samples'); n = 1
# PRKCI = details: read-out: apparent Kd; compound concentrations:100 nM and 1000 nM (sheet 'Samples'); n = 1
# PRKCQ = details: read-out: apparent Kd; compound concentrations:100 nM and 1000 nM (sheet 'Samples'); n = 1
# RPS6KA3 = details: read-out: apparent Kd; compound concentrations:100 nM and 1000 nM (sheet 'Samples'); n = 1
# RPS6KA6 = details: read-out: apparent Kd; compound concentrations:100 nM and 1000 nM (sheet 'Samples'); n = 1
# RPS6KB1 = details: read-out: apparent Kd; compound concentrations:100 nM and 1000 nM (sheet 'Samples'); n = 1
# SLK = details: read-out: apparent Kd; compound concentrations:100 nM and 1000 nM (sheet 'Samples'); n = 1
# STK26 = details: read-out: apparent Kd; compound concentrations:100 nM and 1000 nM (sheet 'Samples'); n = 1
# VDAC3 = details: read-out: apparent Kd; compound concentrations:100 nM and 1000 nM (sheet 'Samples'); n = 1
# CDK17 = details: read-out: apparent Kd; compound concentrations: 100 nM and 1000 nM (sheet 'Samples'), CATDS: 0.129072520880324; n = 1
# CDKL5 = details: read-out: apparent Kd; compound concentrations: 100 nM and 1000 nM (sheet 'Samples'), CATDS: 0.15820279930109701; n = 1
# DYRK1A = details: read-out: apparent Kd; compound concentrations: 100 nM and 1000 nM (sheet 'Samples'), CATDS: 8.3758685626984103E-2; n = 1
# SMG1 = details: read-out: apparent Kd; compound concentrations: 100 nM and 1000 nM (sheet 'Samples'), CATDS: 7.6423635677126206E-2; n = 1
# [1] = compound concentrations:100 nM and 1000 nM (sheet 'Samples')
smiles,measurement,setting,value
Cn1cc(C2=C(c3cn(CCCSC(=N)N)c4ccccc34)C(=O)NC2=O)c2ccccc21 [RO0318220-000],potency estimated from few doses,CDK16; [1],1720 nM
same,potency estimated from few doses,CDK2,1070 nM
same,potency estimated from few doses,CDK9; [1],694 nM
same,potency estimated from few doses,CLK1,785 nM
same,potency estimated from few doses,CLK2,434 nM
same,potency estimated from few doses,CLK4,1430 nM
same,potency estimated from few doses,GSK3A; [1],158 nM
same,potency estimated from few doses,GSK3B; [1],183 nM
same,potency estimated from few doses,ICK,1720 nM
same,potency estimated from few doses,NUAK2,1420 nM
same,potency estimated from few doses,PRKCA,41.5 nM
same,potency estimated from few doses,PRKCB,105 nM
same,potency estimated from few doses,PRKCD,58.4 nM
same,potency estimated from few doses,PRKCI,2280 nM
same,potency estimated from few doses,PRKCQ,121 nM
same,potency estimated from few doses,RPS6KA3,1300 nM
same,potency estimated from few doses,RPS6KA6,33.8 nM
same,potency estimated from few doses,RPS6KB1,419 nM
same,potency estimated from few doses,SLK,2100 nM
same,potency estimated from few doses,STK26,1480 nM
same,potency estimated from few doses,VDAC3,2310 nM
CCN1CCC(C(=O)Nc2n[nH]c3nnc(-c4cccc(F)c4F)cc23)CC1.Cl [SB-686709-A],potency estimated from few doses,"CDK16; compound concentrations: 100 nM and 1000 nM (sheet 'Samples'), CATDS: 0.11637141533409",199 nM
same,potency estimated from few doses,CDK17,132 nM
same,potency estimated from few doses,"CDK9; compound concentrations: 100 nM and 1000 nM (sheet 'Samples'), CATDS: 8.2181630461084801E-2",1050 nM
same,potency estimated from few doses,CDKL5,60.5 nM
same,potency estimated from few doses,DYRK1A,937 nM
same,potency estimated from few doses,"GSK3A; compound concentrations: 100 nM and 1000 nM (sheet 'Samples'), CATDS: 0.64867635498298803",0.589 nM
same,potency estimated from few doses,"GSK3B; compound concentrations: 100 nM and 1000 nM (sheet 'Samples'), CATDS: 0.38395769159981902",1.75 nM
same,potency estimated from few doses,SMG1,1680 nM
